Screening data as filed in PubChem BioAssay.
proKLK7 act: activates the human kallikrein-7 zymogen; 370,000 compounds, 0.9% hits; AID 652039; purified proKLK7, EDANS-DABCYL substrate fluorescence; 100% is mature enzyme control, 0% vehicle; activation, % at 7 µM;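 active = activation above the mean of all tested compounds plus 3 SD, computed per campaign excluding outliers beyond control limits, cut at about 13% in these data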
Target sequence (P49862 whole entry, looked up): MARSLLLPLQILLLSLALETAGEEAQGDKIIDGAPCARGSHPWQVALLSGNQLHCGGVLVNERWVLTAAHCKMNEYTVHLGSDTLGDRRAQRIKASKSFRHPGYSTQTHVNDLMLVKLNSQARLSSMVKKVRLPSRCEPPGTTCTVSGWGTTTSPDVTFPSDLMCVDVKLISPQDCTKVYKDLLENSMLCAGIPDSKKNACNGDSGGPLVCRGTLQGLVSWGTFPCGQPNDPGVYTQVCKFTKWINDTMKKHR
ADAM17 inh: inhibits human ADAM17; P78536; recombinant ADAM17, EDANS/DABCYL FRET peptide cleavage; inhibition, % at 6.95 µM; 370,000 compounds, 0.83% hits; AID 720648;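 active = inhibition above the mean of compounds lying between control limits plus 3 SD, set per campaign, cut at about 8.5% in these data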
rCAG binder: binds r(CAG) RNA repeats | r(CAG) RNA repeat, TO-PRO-1 dye displacement fluorescence | inhibition, % at 3 µM | 370,000 compounds, 1.3% hits | AID 651821;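 active = inhibition above the plate cutoff, the mean of all test compounds on that plate plus 3 SD, cut at about 35% in these data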;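 also: higher means more dye released from RNA so lower well fluorescence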
NR3A LBD binder: modulates the human NR3A ligand-binding domain; NR3A LBD differential scanning fluorimetry, Tm shift; 0% = protein alone, 100% = glycine-bound protein; Tm shift relative to glycine control, % at 25 µM; 340,000 compounds, 2.5% hits; AID 1259313;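 active = melting temperature shift of at least 10% of the positive control shift, at one fixed dose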
AHR act: human AHR activation; P35869; 320,000 compounds, 2.5% hits; activation, % at 5 µM; AHR-responsive luciferase reporter cells, luminescence; in the data active = activation above about 47%
ADAM10 inh: ADAM10 inhibition, QFRET primary screen. 370,000 compounds, 0.62% hits. AID 720582. inhibition, % at 7 µM. O14672. recombinant ADAM10, EDANS/DABCYL FRET peptide cleavage, 3 h;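 active = inhibition above a per-campaign cutoff equal to the mean of compounds falling between control-based bounds plus 3 SD, cut at about 20% in these data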
A number is an active result; – = inactive; · = no result shown. Only some compounds are listed: those with a hit (about 7% of all), similar ones and a draw of the others.

SMILES	proKLK7 act	ADAM17 inh	rCAG binder	NR3A LBD binder	AHR act	ADAM10 inh
CCOC(=O)c1sc(NC(=O)c2cc(-c3ccccc3)nc3ccccc23)c(C#N)c1C	–	–	–	24.3	–	–
COc1ccc(OC)c2sc(NC(=O)c3ccc(Cl)s3)nc12	–	–	–	–	–	–
CC(=O)c1c(NCc2ccccc2)nc(=O)n(-c2ccccc2)c1C	–	–	–	–	–	–
Cc1cccc(Oc2nc3c(c(=O)n(C)c(=O)n3C)n2C)c1	–	–	–	–	–	–
O=C(NNc1nc2ccccc2s1)Nc1ccc(Cl)c(Cl)c1	–	–	–	16	–	–
Cc1noc(C(=O)Nc2cc(Cl)ccc2O)c1Cl	–	–	–	–	56	–
O=C(Nc1cccc(F)c1)c1ccc(-c2ccccc2Cl)o1	·	·	·	–	50	·
CCN(C[C@H]1[C@@H](c2ccc(C3=CCCC3)cc2)[C@H](CO)N1c1nc(C)c(C)s1)S(=O)(=O)c1ccccc1[N+](=O)[O-]	–	–	–	·	·	–
O=C(/C=C/c1ccco1)Nc1cccc2cccnc12	–	–	–	–	47.7	–
O=C(Nc1cccc(Cl)c1)Nc1cc(S(=O)(=O)N2CCCCC2)ccc1Cl	–	9.9	–	11	–	22
Cc1cc(C)c2c3c(sc2n1)C1(CCSCC1)C(C#N)=C(N)O3	–	–	–	16	–	–
O=C(N/N=C/c1ccco1)c1cc(-c2cccc3ccccc23)n[nH]1	–	–	–	–	–	–
CCCCN1C(=O)C2(NNc3ccccc3O2)c2ccccc21 (stereo not drawn)	–	–	–	–	69	–
COC(=O)c1c(-c2ccc(OC)cc2)sc2ccc(-c3ccc4c(c3)OCO4)cc12	–	–	–	–	–	–
FC(F)Sc1ccc(NC(=S)NC(c2ccccc2)c2ccccc2)cc1	–	–	–	28.0	–	–
Cc1ccc2nc(SCC(=O)Nc3ccc(C)c([N+](=O)[O-])c3)[nH]c2c1	–	–	–	–	86	–
C/C(=N\NC(=O)c1cc(-c2cccc([N+](=O)[O-])c2)n[nH]1)c1ccccc1O	–	–	–	26	–	–
Cc1ccc(S(=O)(=O)NCC2CCN(C(=O)C(=O)c3cccs3)CC2)cc1	–	–	–	·	·	–
CCN(CC)c1ccc(/C=N/NC(=O)Nc2ccccc2)cc1	–	–	–	–	–	–
CCc1cc(/C(Cc2ccccn2)=N\Nc2ccccc2)c(O)cc1O	–	–	–	–	77	–
CC(O)CNc1nc2ccccc2n1-c1ncnc2sc3c(c12)CCC3 (stereo not drawn)	–	–	–	–	58.7	–
COc1ccc(-c2oc3ccccc3c2C#Cc2cncn2C)cc1	–	–	–	–	49	–
COC(=O)C1=C(C)N(Cc2ccc(C(F)(F)F)cc2)C(=NCc2ccccc2C(F)(F)F)NC1c1cccc(Cl)c1 (stereo not drawn)	–	–	–	·	·	–
COc1cc(C(=O)COC(=O)C2CCN(c3ccc(C(F)(F)F)cn3)CC2)ccc1OC(F)F	–	–	–	11	–	–
CC1=C(/C=C/C(C)=C/C=C/C(C)=C/C(=O)Nc2ccc(O)cc2)C(C)(C)CCC1	–	–	–	17	–	–
SMILES	proKLK7 act	ADAM17 inh	rCAG binder	NR3A LBD binder	AHR act	ADAM10 inh
Cc1ccc(N2CCN(/N=C/c3sccc3C)CC2)cc1	–	–	–	–	–	–
CCC(C)NC(=O)CSc1nc(-c2cccs2)cc(C(F)(F)F)n1 (stereo not drawn)	–	–	–	–	–	–
CN(C)CCN=Cc1c(O)n(-c2ccc(S(=O)(=O)N3CCOCC3)cc2)c(=O)c2ccccc12	–	–	–	14	·	–
O=C(O)CCCN1C(=O)/C(=C\c2ccc(-c3nc4ccccc4s3)o2)SC1=S	–	–	–	–	–	–
CCCCNC(=O)c1[nH]c(=O)cnc1-c1ccccc1	–	–	–	·	·	–
COc1ccc(NC(=O)C2CCN(S(=O)(=O)c3c(C)noc3C)CC2)cc1Cl	–	–	–	16	–	–
Cc1nc2ccc(NS(=O)(=O)c3ccc(F)c(F)c3)cc2s1	–	–	–	–	–	–
Cc1ccc(Nc2nc(=O)c3cccnc3s2)cc1	–	–	–	·	69.1	–
CC1CCCCN1C(=O)C1COc2ccccc2O1 (stereo not drawn)	–	–	–	–	–	–
Cc1ccc2nc(NC(=O)/C=C/c3ccc4c(c3)OCO4)sc2c1	–	–	–	36	–	–
OC[C@@H]1CN(Cc2ccc3c(c2)OCO3)C[C@H](n2cnc3c(N4CCN(c5ccccc5)CC4)ncnc32)O1	–	–	–	·	·	–
COc1ccc(C(=O)Nc2ccccc2N2CCOCC2)cc1[N+](=O)[O-]	–	–	–	–	–	–
CC(=O)c1ccc(NC(=S)NC(=O)/C=C/c2ccccc2)cc1	–	–	–	–	–	–
NC(=NCCc1c[nH]c2ccccc12)NC(=O)c1ccc(F)cc1	–	–	–	38.4	–	–
O=C(Nc1ccccc1)c1nc[nH]c1C(=O)NCCNC(=O)c1[nH]cnc1C(=O)Nc1ccccc1	–	–	–	–	76	–
CC(C)(CCl)C(=O)Nc1ccc(C(F)(F)F)cc1	–	–	–	–	–	–
Cn1cc([N+](=O)[O-])c(C(=O)Nc2ccc3nc(-c4ccccc4)[nH]c3c2)n1	–	–	–	–	–	–
O=C(Nc1ccc(-n2cccn2)cc1)C1CCCCN1Cc1cccc2c1OCO2 (stereo not drawn)	–	–	–	–	–	–
COc1ccc(-c2nc3ccc(Cl)cn3c2Cc2ccccc2C(F)(F)F)cc1OC	–	–	42.0	·	·	–
C(=N\NC1=Nc2cccc3cccc1c23)/c1ccccn1	–	–	–	–	·	–
CCOC(=O)C1CCN(C(=O)COC(=O)/C=C/c2cccc(OC)c2OC)CC1	–	–	–	14.7	–	–
COC(=O)c1ccc(NC(=O)Nc2ccc(OC)c(OC)c2)cc1	–	–	–	21	–	–
Nc1c(C(=O)N/N=C/c2ccccc2)cnn1-c1ccccc1	–	–	–	14.8	–	–
CN(C)C(=O)c1cccc(-c2cnc3c(NC=O)cc(-c4ccccc4F)cn23)c1	–	–	–	·	·	–
Cc1[nH]c2ccccc2c1/C=N/Nc1nc(Nc2ccc(F)cc2)nc(N2CCOCC2)n1	–	–	–	–	–	–
CCOc1ccc(NC(=O)c2cc(OC)nc3ccccc23)cc1	–	–	–	·	65.3	–
O=C(NCCN1CCc2ccccc2C1)Nc1ccc([N+](=O)[O-])cc1	–	–	–	–	–	–
N#CCc1nc(-c2cc3ccccc3oc2=O)cs1	–	–	–	–	–	–
C[C@@H]1C(c2cccc(Cl)c2)=NN(c2ccc(Br)cc2)[C@H]1C(=O)N1CCOC1=O	·	·	·	21	·	·
